Data on 22 molecules can be found in PubChem BioAssay AID504373 (National Center for Advancing Translational Sciences (NCATS), 2011).

Where “and” joins values, the source holds several entries; their conditions need not be identical. Identical values can stand only once. Inconclusive results are not listed. Where a structure was tested more than once in an assay, its records may differ in their call. Calls of active or inactive are those of the source.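 Rule for the calls: active = fewer circulating green fluorescent tagged thrombocytes in treated fish, with no visible harm to the embryos; inconclusive = compound visibly harmful to the embryos; inactive = no drop in circulating tagged thrombocytes.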

One experiment in a line: qHTS Assay for Compounds Blocking the Interaction Between CBF-beta and RUNX1 for the Treatment of Acute Myeloid Leukemia: Zebrafish assay for Hematopoiesis, SAR for Probe. Particulars: GFP-cd41 zebrafish embryos, microscopy, 5 days, at 10 uM, stronger effect = lower value. The text has this:
NIH Chemical Genomics Center [NCGC] NIH Molecular Libraries Probe Production centers Network [MLPCN] MLPCN Grant: X01MH083259-01 Assay Submitter (PI): Paul Liu NCGC Assay Overview: Core Binding Factor (CBF) abnormalities are associated with 20-25% of all acute myeloid leukemias (AML), of which 5-10% are further sub classified as acute myelomonocytic leukemia with eosinophilia, also known as M4Eo in the FAB classification scheme. This subtype of leukemia is usually associated with chromosome 16 inversion (p13:q22). Chromosome 16 inversion results in formation of the fusion oncogene CBFB-MYH11, which encodes the fusion protein CBF-beta-SMMHC. […] It has been hypothesized that the interference of CBF-beta and RUNX1 binding could have therapeutic implications for patients with CBF mediated leukemias. We developed a CBF-beta and RUNX1 binding assay in AlphaScreenTM format and optimized it for high throughput screening to search for inhibitors. The goal of this project is to screen MLPCN's compound collection (MLSMR) for identifying the inhibitors of the interaction between CBF-beta and RUNX1 proteins as research probes. If these probes work well in the animal models, the ultimate goal of this project is to development a new drug treatment for this disease. […] These fish contain a genomic modulation where GFP has been fused to cd41, a marker for thrombocytes, and thus circulating thrombocytes can be easily imaged in anesthetized fish.
Assay protocol: GFP-cd41 zebrafish were kindly provided by the Liu lab. Zebrafish embryos were incubated with compound (<0.1% DMSO final) at 48 hours post fertilization, for 5 days. Embryos were manually scored under a microscope with GFP illumination for circulating GFP-tagged thrombocytes. Keywords: MLSMR, MLPCN, NIH Roadmap, qHTS, NCGC, Core binding factor, CBF, CBF-beta, Acute myeloid leukemia
Background: qHTS replaces the single test concentration by a dilution series.
As for `CN(C)CC(=O)Nc1ccc(Cl)cc1C(=O)c1ccc[nH]1`, the fish with circulating GFP thrombocytes turned out to be 70%.

The molecule `NCCCC(=O)Nc1ccc(Cl)cc1C(=O)c1ccc[nH]1` registered a fish with circulating GFP thrombocytes of 93.3%.

The same experiment, now with this note: GFP-cd41 zebrafish embryos, microscopy, 5 days, at 25 µM, stronger effect = lower value.
Take `NCCC(=O)Nc1ccc(Cl)cc1C(=O)c1ccc[nH]1`: the fish with circulating GFP thrombocytes is 100% (inactive). Consider `CC(=O)Nc1ccc(Cl)cc1C(=O)c1ccc[nH]1`, for which the fish with circulating GFP thrombocytes is 70.8% (active) and 100% (inactive). On to `CCC(=O)Nc1ccc(Cl)cc1C(=O)c1ccc[nH]1`, for which the fish with circulating GFP thrombocytes is 100% (inactive).

As for `O=C(c1ccc[nH]1)c1cc(Cl)ccc1NC(=O)[C@@H]1CCCN1`, the fish with circulating GFP thrombocytes was 100% (inactive). With `CC(C)(N)C(=O)Nc1ccc(Cl)cc1C(=O)c1ccc[nH]1`, the fish with circulating GFP thrombocytes is 100% (inactive). With `NCCCC[C@H](N)C(=O)Nc1ccc(Cl)cc1C(=O)c1ccc[nH]1`, the fish with circulating GFP thrombocytes was 100% (inactive). On the same count and under the same terms, then `C[C@H](N)C(=O)Nc1ccc(Cl)cc1C(=O)c1ccc[nH]1`, with 100% (inactive); and `CNCc1nc(-c2ccc[nH]2)c2cc(Cl)ccc2n1`, with 100% (inactive). On to `NC(N)=NCCC[C@H](N)C(=O)Nc1ccc(Cl)cc1C(=O)c1ccc[nH]1`, for which the fish with circulating GFP thrombocytes is 100% (inactive). Turning to `CN(C)CC(=O)Nc1ccc(Cl)cc1C(=O)c1ccc[nH]1`, the fish with circulating GFP thrombocytes was 59.4% (active). For the molecule `Nc1ccc(Cl)cc1C(=O)c1ccc[nH]1`, the fish with circulating GFP thrombocytes is 83.3% (active). Same read-out and setting: then `C[C@@H](N)C(=O)Nc1ccc(Cl)cc1C(=O)c1ccc[nH]1`, with 100% (inactive); and `N[C@H](C(=O)Nc1ccc(Cl)cc1C(=O)c1ccc[nH]1)c1ccccc1`, with 100% (inactive); and `N[C@@H](CC(=O)O)C(=O)Nc1ccc(Cl)cc1C(=O)c1ccc[nH]1`, with 100% (inactive). As for `NCC(=O)Nc1ccc(Cl)cc1C(=O)c1ccc[nH]1`, the fish with circulating GFP thrombocytes is 100% (inactive). Consider `CNCC(=O)Nc1ccc(Cl)cc1C(=O)c1ccc[nH]1`, for which the fish with circulating GFP thrombocytes was 100% (inactive).

For the molecule `N[C@@H](CCC(=O)O)C(=O)Nc1ccc(Cl)cc1C(=O)c1ccc[nH]1`, the fish with circulating GFP thrombocytes was 100% (inactive).

In the case of `N[C@H](Cc1ccccc1)C(=O)Nc1ccc(Cl)cc1C(=O)c1ccc[nH]1`, the fish with circulating GFP thrombocytes was 100% (inactive).

Turning to `NCCCC(=O)Nc1ccc(Cl)cc1C(=O)c1ccc[nH]1`, the fish with circulating GFP thrombocytes is 100% (inactive). Regarding `NC(=O)C[C@H](N)C(=O)Nc1ccc(Cl)cc1C(=O)c1ccc[nH]1`, the fish with circulating GFP thrombocytes is 100% (inactive). With `CC(C)[C@H](N)C(=O)Nc1ccc(Cl)cc1C(=O)c1ccc[nH]1`, the fish with circulating GFP thrombocytes is 100% (inactive).

Take `N[C@@H](Cc1ccccc1)C(=O)Nc1ccc(Cl)cc1C(=O)c1ccc[nH]1`: the fish with circulating GFP thrombocytes was 100% (inactive).

The same experiment, now with this note: GFP-cd41 zebrafish embryos, microscopy, 5 days, at 50 uM, stronger effect = lower value.
As for `CC(=O)Nc1ccc(Cl)cc1C(=O)c1ccc[nH]1`, the fish with circulating GFP thrombocytes stood at 66.7%.

As for `Nc1ccc(Cl)cc1C(=O)c1ccc[nH]1`, the fish with circulating GFP thrombocytes came out at 70.8%.
